Screening results as filed in PubChem BioAssay.
F508del corr = correctors of CFTR F508del function in bronchial epithelial cells. CFBE cells, YFP halide quenching; stimulated with forskolin plus potentiator P3; % fluorescence drop versus neutral controls. activity (quench increase), % at 7.58 µM. 350,000 compounds, 0.36% hits;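 active means mean added fluorescence quench of at least 8% versus neutral control, with both replicates also reaching 8%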;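 further: cells transiently co-express mutant CFTR-F508del with the halide-sensitive YFP; corrector assay measuring rescue of mutant channel to the surface after 24 h compound exposure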
FGF22 binding = binders of recombinant human FGF22 by thermal shift. Q9HCT0. SYPRO orange fluorescence; percent of sucrose octasulfate shift, DMSO zero. activity (Tm shift, normalised), % at 9.99 µM. 340,000 compounds, 1.5% hits;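 active means mean Tm shift, scaled 0 neutral to 100 positive control, at about 1.3% or above, every replicate too, limit read from the data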
Target sequence (Q9HCT0 whole entry, looked up): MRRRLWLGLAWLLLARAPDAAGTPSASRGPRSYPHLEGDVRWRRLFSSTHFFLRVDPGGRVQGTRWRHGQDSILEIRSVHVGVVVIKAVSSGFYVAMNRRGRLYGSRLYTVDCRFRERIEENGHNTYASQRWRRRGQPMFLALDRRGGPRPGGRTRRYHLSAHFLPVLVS
Vif inh = inhibitors of HIV Vif. 340,000 compounds, 0.35% hits. AID 602346. inhibition, % at 7.49 µM. HEK293T cells, Vif self-association by quenched fluorescence, imaging, 24 h; in the data active means inhibition above about 50%, passing the limit was not always enough
* marks the source's active call; other numbers are inactive results; x = not tested or not shown; + = active, no number. This is a sample that favours compounds with a hit; in the whole collection about 1.7% have one here.

SMILES	F508del corr	FGF22 binding	Vif inh
COc1cc(C2=NOC(C(=O)NCc3ccc(F)cc3)C2)cc(OC)c1OC (configuration not stated)	x	x	60.2*
COc1ccc(CNC(=O)c2cc(C(C)=O)c[nH]2)cc1	1.9	0.1	3.1
N/C(Cn1cncn1)=N\NC(=O)C(=O)Nc1ccccc1	0.3	0.3	3.9
COc1ccc(CN(C)C[C@H]2Oc3ccc(NC(=O)NC(C)C)cc3C(=O)N([C@H](C)CO)C[C@@H]2C)cc1	2.9	1.0	x
CN(C)C(=O)c1ccc(-c2ccc3c(c2)[C@@H]2[C@@H](CCN2C(=O)c2ccccn2)[C@@H](CO)N3C)cc1	0.1	-0.1	x
COCc1cn(CC[C@@H]2CC[C@@H](NC(=O)Nc3ccc(F)cc3)[C@@H](CO)O2)nn1	1.9	0.1	x
COc1cc(-c2nc(C)c(C(C)=O)n2O)ccc1OCC(=O)Nc1ccc(F)cc1	-0.1	0.2	7.9
COC(=O)c1cc(C(=O)Nc2nnc(CC(C)(C)C)s2)cc([N+](=O)[O-])c1	x	x	-4.6
COc1ccc(NC(=O)CN(C)C(=O)C2CC(=O)N(CCc3ccc(OC)c(OC)c3)C2)cc1 (configuration not stated)	1.2	0.1	-5.4
O=C(c1ccco1)N1N=C(c2ccc(Br)cc2)CC1(O)C(F)(F)F (configuration not stated)	0.0	0.2	-2.2
O=C(COC(=O)c1ccc(Br)o1)NCc1ccc(F)cc1	0.8	27.2*	35.1
COc1ccc(S(=O)(=O)N[C@H]2CC[C@@H](CC(=O)NCc3ccccc3F)O[C@@H]2CO)cc1	4.5	0.3	x
O=C(c1[nH]ncc1-c1cccc(Br)c1)C1CO1 (configuration not stated)	10.9*	0.0	0.4
COc1ccccc1NS(=O)(=O)c1cc(-c2cnc(C3CC3)o2)ccc1C	8.3*	-0.3	-9.2
COc1ccc(/C=C(\C#N)c2nc3ccccc3[nH]2)cc1O	2.1	0.2	3.7
CCCCCC(=O)Nc1nc(C)c(-c2csc(Nc3cc(OC)ccc3OC)n2)s1	-2.0	43.9*	-5.8
O=C(NCCc1ccccc1)Nc1ccc(Cl)cc1	x	x	-6.5
CO[C@H](CN(C)S(=O)(=O)c1cccc(Cl)c1)[C@@H](C)CN([C@@H](C)CO)S(=O)(=O)c1cccc(Cl)c1	1.0	0.0	x
Cc1ccc2occ(-c3nn[nH]n3)c(=O)c2c1	2.3	-0.7	-3.3
Cc1ccc(C)c(CSc2nc3[nH]ncc3c(=O)[nH]2)c1	16.5*	0.1	1.6
CN(C(=O)C1CCN(S(=O)(=O)c2ccccc2[N+](=O)[O-])CC1)C1CCCCC1	0.9	43.8*	-17.1
NC(=O)CNc1ncc(C(F)(F)F)cc1Cl	0.2	0.2	15.0
O=C(COC(=O)c1ccc(Br)o1)NCc1ccc(Cl)cc1	0.3	0.2	9.7
Cc1cc(/C=N/NC(N)=S)c(O)c(/C=N/NC(N)=S)c1	14.0*	0.0	-3.4
O=C(NCC[C@@H]1CC[C@H](NC(=O)c2cnccn2)[C@@H](CO)O1)Nc1ccc(Cl)cc1	-0.8	0.1	x
SMILES	F508del corr	FGF22 binding	Vif inh
COc1cc(CC(=O)N(CC(C)C)C2CCS(=O)(=O)C2)cc(OC)c1OC (configuration not stated)	-0.6	43.2*	30.4
COC(=O)/C(=C\c1ccc(O)cc1)c1nc2ccccc2[nH]1	2.1	43.5*	-0.3
CCCCNc1ncnc2c1cnn2Cc1ccc(Cl)cc1	3.9	-0.2	-12.2
COc1ccccc1C1CC(=O)Nc2cc3c(cc21)OCCO3 (configuration not stated)	10.6*	-0.1	8.8
Cc1cc(NC(=O)CCCC(=O)NCc2ccccc2)no1	1.0	0.4	0.2
O=C(N/N=C/c1cccc(Oc2ccccc2)c1)c1cccc(Br)c1	0.7	0.3	-8.1
NC(=O)c1ccccc1NC(=O)CSc1nc2ccccc2c(=O)[nH]1	-0.7	-0.3	x
CN(CC(=O)Nc1cccc(F)c1)C(=O)c1ccc(NC2CC2)c([N+](=O)[O-])c1	-2.7	-0.5	-2.9
COc1ccc(Nc2nc(N)nc(CSc3nccn3C)n2)cc1	-1.4	43.6*	1.9
CCOc1ccc(N(C)S(=O)(=O)c2ccc(-c3cc(C)no3)s2)cc1	3.8	-0.3	-3.9
O=C(/C=C/c1ccccc1)Oc1ccccc1C(=S)N1CCOCC1	-2.9	43.2*	2.4
CC(=O)O/N=C/c1c(Cl)n(C)c2ccccc12	-0.9	43.6*	1.6
CCCNC(=O)C[C@H]1C[C@@H]2c3cc(NS(C)(=O)=O)ccc3O[C@@H]2[C@H](CO)O1	-0.6	0.1	x
CO[C@@H]1CN(C)C(=O)c2ccc(NC(=O)C3CC3)cc2OC[C@H](C)N(Cc2ccncc2)C[C@@H]1C	-0.9	0.2	x
O=C(NCCCN1CCOCC1)c1cc(S(=O)(=O)N2CCOCC2)c(Cl)cc1Cl	9.0*	-0.2	25.7
Cc1cc(/C=C2\NC(=S)N(C)C2=O)ccc1N1CCCC1	x	-0.4	+
COc1cccc(C(=O)Nc2ccc3c(c2)OC[C@@H](C)N(CC2CC2)C[C@@H](C)[C@H](OC)CN(C)C3=O)c1	-0.8	0.0	x
O=C(C[C@@H]1CC[C@H]2[C@@H](COC[C@H](O)CN2C(=O)Nc2cccc(Cl)c2)O1)N1CCCCC1	0.1	0.1	x
C[C@H]1CCCCO[C@@H](CN(C)C(=O)Nc2ccc(C(F)(F)F)cc2)[C@@H](C)CN([C@@H](C)CO)C(=O)c2cc(NC(=O)Nc3ccc(C(F)(F)F)cc3)ccc2O1	0.0	0.1	x
CC(C)C#Cc1ccc2c(c1)O[C@H](CN(C)Cc1cncnc1)[C@@H](C)CN([C@@H](C)CO)S2(=O)=O	2.5	-0.3	x
COc1ccc(S(=O)(=O)N2CC[C@@H]3[C@H](CO)Nc4ccc(C#Cc5cccnc5)cc4[C@@H]32)cc1	-0.9	0.3	x
C[C@@H]1CN([C@H](C)CO)S(=O)(=O)c2ccc(C3=CCCC3)cc2O[C@@H]1CN(C)C(=O)c1cccnc1	4.2	0.0	x
O=C(/C=C\c1ccco1)Oc1cccc2cccnc12	x	-0.3	-3.1
Cc1c(/C=N\NC(=O)c2c[nH]c3ccccc23)cnn1C	-1.2	44.0*	1.0
O=C1c2ccccc2-c2onc3ccc(N4CCCC4)c1c23	7.1	0.4	-7.9
C[C@H](CO)N1C[C@H](C)[C@H](CN(C)S(C)(=O)=O)Oc2ccc(NS(=O)(=O)c3ccc(F)cc3)cc2C1=O	-1.1	x	x
COCC(=O)N[C@H]1C=C[C@H](CC(=O)N2CCCCC2)O[C@@H]1CO	1.3	0.1	x
COc1ccc(CC(=O)OCC(=O)Nc2ccc(N3CCOCC3)cc2)cc1	2.3	-0.3	80.7*
CC(C)C#Cc1cnc2c(c1)C(=O)N([C@H](C)CO)C[C@@H](C)[C@H](CN(C)S(=O)(=O)c1cn(C)cn1)O2	-2.2	0.1	x
